Structures are written as SMILES. Screen size: about 360,000 compounds; about 3,700 (1%) were called active. About 2% were inconclusive and are not listed.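 The calls were made as follows: active = normalized GFP-positive differentiation at or above the plate's own cutoff, the solvent-only control mean plus 3 SD; inconclusive = no clear call, values can overlap the other calls; inactive = the rest.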 The full list was thinned out, with actives kept by preference.

This test can be described thus: induction of myeloid progenitor differentiation, primary screen, cell-based, flow cytometry, MLPCN library (AID 624256).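 As to GFP+ MAC1+ double positive: cells exposed to compound for four days before flow analysis.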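 As to normalized GFP-positive differentiation: cells exposed to compound for four days before flow analysis; 0% = DMSO wells and 100% = fulvestrant positive control at 5 µM.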 The conditions noted are these: ER-HoxA9 myeloid progenitors, lysozyme-GFP differentiation, at 10 µM; GFP+ MAC1+ double positive: measured here: differentiation confirmed by MAC1 staining, stronger effect = higher value; normalized GFP-positive differentiation: stronger effect = higher value. In general terms: In flow cytometry, cells or beads pass a laser one at a time.
For `CC(NC(=O)COC(=O)CCC(=O)c1ccc(Cl)cc1)c1ccccc1` (centres undefined), the GFP+ MAC1+ double positive was 0.8% and the outcome was inactive.
The matching figures for `COc1ccccc1C(=O)Nn1c(-c2cccs2)nc2ccccc2c1=O`: 0.5% and “inactive”.
The matching figures for `Cc1cc(=O)oc2c3c(cc(OCC(=O)NCC(O)c4ccccc4)c12)OC(C)(C)CC3` (centres undefined): 7.8% and “inactive”.
The matching figures for `Cc1ccc(NC(=O)c2ccc(S(=O)(=O)NCC3CCCO3)cc2)cc1C` (centres undefined): 0.8% and “inactive”.
As for `Cc1ccc(S(=O)(=O)N(C)c2nc3ccccc3n3c(C(C)C)nnc23)cc1`, the GFP+ MAC1+ double positive is 2% and the normalized GFP-positive differentiation is 94.1% (active).
Take `CN=c1scc(-c2cc(OC)ccc2OC)n1/N=C/c1c(C)[nH]c2ccccc12`: the GFP+ MAC1+ double positive was 1.2% and the outcome was inactive.
The matching figures for `O=C(Cc1ccc(-c2ccccc2)cc1)NC(c1ccccc1)c1ccccc1`: 0.3% and “inactive”.
The matching figures for `CCc1nc2c(OCCOc3ccc(F)cc3)cccn2c1N(C)C(=O)c1ccccc1F`: 0.6% and “inactive”.
Taken in the same sequence, the figures for `CCOC(=O)c1ccn(S(=O)(=O)c2ccc(C)cc2)c1-c1ccccc1` were 1.4% and “inactive”.
Turning to `Cc1ccc(COc2ccc(C(=O)NN)cc2)cc1`, the GFP+ MAC1+ double positive came to 4.6% and the normalized GFP-positive differentiation was 335% (active).
Take `Cc1ccc(C(=O)NNC(=O)c2ccncc2)cc1S(=O)(=O)N1CCCCC1`: the GFP+ MAC1+ double positive is 0.5% and the result was inactive.
Regarding `COc1cc(-c2noc(C3CCCN(S(=O)(=O)c4cccc(Cl)c4)C3)n2)cc(OC)c1OC` (centres undefined), the GFP+ MAC1+ double positive was found to be 16.1% and the normalized GFP-positive differentiation was 28.5% (active).
Turning to `COc1ccc(COC[C@H](CC(C)C)N2CCN(C(=O)c3cccc(C(F)(F)F)c3)CCC2=O)cc1`, the GFP+ MAC1+ double positive worked out at 0.4% and the compound was classed as inactive.
For `Cc1ccc2[nH]c3c(=O)n(Cc4ccccn4)cnc3c2c1`, the GFP+ MAC1+ double positive came to 3% and the compound was called inactive.
The matching figures for `CC(C)Oc1ccc(Cc2n[nH]c(=S)n2Cc2ccccc2)cc1Cl`: 0.3% and “inactive”.
As for `Cc1ccc(-c2nc(C#N)c(NCCCn3ccnc3)o2)cc1`, the GFP+ MAC1+ double positive was 2.5% and the normalized GFP-positive differentiation is 10.9% (active).
On to `COc1cc(N=Cc2c(O)c3ccccc3oc2=O)c(OC)cc1Cl`, for which the GFP+ MAC1+ double positive came to 12% and the normalized GFP-positive differentiation was 239% (active).
Turning to `O=c1[nH][nH]c2c1[C@H](c1ccc(Cl)cc1)O[C@H](CCc1ccccc1)C2`, the GFP+ MAC1+ double positive turned out to be 0.6% and the compound was called inactive.
The matching figures for `Cc1ccccc1-c1nc(NC(C)C)nc2cc(-c3ccccc3)sc12`: 0.6% and “inactive”.
The matching figures for `Cc1c(C(=O)NCC2CC2)sc(=O)n1Cc1cccc(F)c1`: 4.3% and “inactive”.
Take `COC(=O)C[C@H]1C=C[C@H](NC(=O)c2ccc(F)cc2)[C@@H](CO)O1`: the GFP+ MAC1+ double positive came out at 3.2% and the call was inactive.
Turning to `CC(=O)Nc1cncc(-c2ccccc2CO)n1`, the GFP+ MAC1+ double positive stood at 0.4% and the compound was called inactive.
Regarding `O=C(Cc1ccc(Cl)cc1)c1ccccc1`, the GFP+ MAC1+ double positive is 0.7% and the call was inactive.
The matching figures for `CC1(C(=O)NS(=O)(=O)c2ccc(C#N)cc2)CCN1C(=O)CC1CCCC1` (centres undefined): 0.6% and “inactive”.
Taken in the same sequence, the figures for `NCCCCC(C(=O)O)N(C(=O)OCc1ccccc1)C(=O)OCc1ccccc1` (centres undefined) were 0.9% and “inactive”.
Taken in the same sequence, the figures for `Cc1ccc(S(=O)(=O)N2CC[C@H]3[C@@H](C2)C(=O)C[C@@H](c2ccccc2)N3S(=O)(=O)c2ccc(C)cc2)cc1` were 2.5% and “inactive”.
For the compound `O=C(Nc1ccc2c(c1)OCCO2)C1c2ccccc2OCC(=O)N1Cc1ccccn1` (centres undefined), the GFP+ MAC1+ double positive was determined as 1.3% and the compound was called inactive.
Taken in the same sequence, the figures for `COC(=O)[C@]12CCCCC=C1N(Cc1ccc3c(c1)OCO3)C(=O)[C@H](CC(=O)N1CCOCC1)C2` were 1.1% and “inactive”.
Taken in the same sequence, the figures for `COc1cc(OC)cc(C2=Cc3ccccc3C(CC(=O)c3ccco3)N2c2ccc(-c3cnc(OC)nc3)cc2)c1` (centres undefined) were 1% and “inactive”.
For `CN(Cc1ccccn1)Cc1nc(-c2ccc(Cl)cc2)no1`, the GFP+ MAC1+ double positive is 0.5% and the normalized GFP-positive differentiation was 34.3% (active).
Turning to `CC1=C(C(=O)N(C(C)C)C(C)C)CC(CC(=O)NCCCCc2ccccc2)C(=O)N1CCC1=CCCCC1` (centres undefined), the GFP+ MAC1+ double positive was 1% and the call was inactive.
As for `S=C(NCCCc1cnc[nH]1)NCCCN(Cc1ccc(Cl)c(Cl)c1)c1ccc(Br)cn1`, the GFP+ MAC1+ double positive worked out at 1.1% and the call was inactive.
For the compound `Cc1cc2nc3c(=O)n(Cc4ccccc4)c(=O)[nH]c3nc2cc1N`, the GFP+ MAC1+ double positive is 5% and the normalized GFP-positive differentiation is 282% (active).
On to `CCOC(=O)/C=C/C(=O)OCC(=O)NC(c1ccccc1)c1ccccc1`, for which the GFP+ MAC1+ double positive was 0.4% and the outcome was inactive.
Taken in the same sequence, the figures for `Cc1sc2ccccc2c1CNC[C@H]1O[C@@H](n2ccc(=O)[nH]c2=O)[C@H](O)[C@@H]1O` were 1.3% and “inactive”.
Taken in the same sequence, the figures for `Nc1ccccc1SC(C[N+](=O)[O-])c1ccccc1` (centres undefined) were 1.1% and “inactive”.
As to `CC1(C(=O)NS(=O)(=O)c2ccccc2)CCN1C(=O)C1CCCCC1` (centres undefined), the GFP+ MAC1+ double positive stood at 1.3% and the compound was called inactive.
Taken in the same sequence, the figures for `O=C(CCC(=O)Nc1ccccc1)N/N=C/c1ccccc1F` were 0.1% and “inactive”.
The matching figures for `CC(OC(=O)c1ccc(Cl)cc1O)C(=O)NCCC1=CCCCC1` (centres undefined): 0.3% and “inactive”.
In the case of `CCCCCCCNC(=O)C1(CC2CC(c3cccc(Br)c3)=NO2)CCN(C(=O)c2cc(OCC)c(OCC)c(OCC)c2)CC1` (centres undefined), the GFP+ MAC1+ double positive is 7.1% and the normalized GFP-positive differentiation was 26.1% (active).
On to `Cc1ccc(CN2CC(N3CCC(Cc4ccccc4)CC3)CS2(=O)=O)cc1` (centres undefined), for which the GFP+ MAC1+ double positive was 1.6% and the compound was called inactive.
As for `COC(=O)[C@]12CCCCC=C1N(Cc1ccc3c(c1)OCO3)C(=O)[C@H](CC(=O)NCc1cccs1)C2`, the GFP+ MAC1+ double positive amounted to 0.4% and the compound was classed as inactive.

The record behind these values is PubChem BioAssay AID624256 (NMMLSC, 2012).
